# Screening data deposited in PubChem by National Center for Advancing Translational Sciences (NCATS).
# This excerpt belongs to a sample that is enriched for hits.
# HT1080-NT tox = qHTS for induction of synthetic lethality in tumor cells producing 2HG: qHTS for the HT-1080-NT fibrosarcoma cell line | Potency, µM (doses to about 46.1 µM), for the others: top-dose activity, negative = less viability, most hits filed as cytotoxic | AID 686970, 2013 | 360,000 tested, 1.6% active | HT-1080-NT fibrosarcoma viability, CellTiter-Glo ATP luminescence, 48 h;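 note: NT is the 2HG producing partner of a matched IDH1 knockdown line; potency is the fitted concentration of half-maximal effect; 0% = DMSO-treated cells and -100% = media-only wells without cells; nearly all actives have a fitted effect of over 55% in size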
#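 HT-1080-NT; 750 cells/well; 5% FBS RPMI; 48 h compound, 37 degrees C; CellTiter-Glo luminescence; curve fitting and curve-class assignment.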
# TDP1 cell noCPT = qHTS for Inhibitors of human tyrosyl-DNA phosphodiesterase 1 (TDP1): qHTS in cells in absence of CPT; 420,000 tested, 15% active; DT40 Tdp1-/- hTDP1 cells, no CPT, ATP luminescence, 48 h; AID 686978, 2013; Potency, µM (titrated, usually from 46.2 µM), without a hit: at the highest dose activity change, negative = growth inhibition, actives largely listed as inhibitors; note: potency is the fitted concentration of half-maximal effect; nearly all actives have a fitted effect of over 55% in size
#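 No-CPT arm: Tdp1-/-;hTDP1 DT40 cells (400/well) plus compounds, incubated ≥48 hr at 37 °C. Readout CellTiter-Glo luminescence.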
# 12-LOX inh = Primary qHTS assay for inhibitors of human arachidonate 12S-lipoxygenase (ALOX12): Round 2; 580,000 tested, 1.1% active; Potency, µM (series often up to 108 µM), inactives show at the highest dose activity change, negative = inhibition, usual class: inhibitors; Polyunsaturated fatty acid lipoxygenase ALOX12 (Homo sapiens), P18054; AID 1671190, 2021; purified 12hLO, xylenol orange hydroperoxide absorbance; note: potency is the fitted concentration of half-maximal effect
# Target sequence (P18054 whole entry, looked up): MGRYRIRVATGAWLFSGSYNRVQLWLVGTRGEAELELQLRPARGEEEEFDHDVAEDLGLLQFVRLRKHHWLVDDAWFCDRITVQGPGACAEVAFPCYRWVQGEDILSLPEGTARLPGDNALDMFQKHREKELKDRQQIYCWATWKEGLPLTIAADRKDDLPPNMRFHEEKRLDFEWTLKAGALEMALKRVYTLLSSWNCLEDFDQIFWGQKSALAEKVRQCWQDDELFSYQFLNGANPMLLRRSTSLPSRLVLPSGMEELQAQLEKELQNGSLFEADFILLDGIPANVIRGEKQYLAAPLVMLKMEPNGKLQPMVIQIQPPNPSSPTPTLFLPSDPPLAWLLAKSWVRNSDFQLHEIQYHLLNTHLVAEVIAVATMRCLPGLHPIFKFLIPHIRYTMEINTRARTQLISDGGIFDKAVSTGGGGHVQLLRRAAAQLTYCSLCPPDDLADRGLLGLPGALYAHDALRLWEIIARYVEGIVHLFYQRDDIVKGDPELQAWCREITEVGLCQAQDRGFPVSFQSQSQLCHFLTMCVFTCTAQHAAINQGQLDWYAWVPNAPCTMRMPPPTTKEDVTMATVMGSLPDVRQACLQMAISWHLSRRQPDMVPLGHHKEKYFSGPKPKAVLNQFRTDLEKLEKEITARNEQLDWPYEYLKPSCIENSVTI
#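 Purified human 12hLO at 150 nM in 25 mM Hepes, 0.01% Triton X-100, pH 7.0, preincubated 15 min at room temperature with compound. Reaction started with 40 uM arachidonic acid, 30 min at room temperature. Hydroperoxide measured by Fe-xylenol orange, 573/405 nm absorbance ratio.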
# DT40 TDP1 CPT = qHTS for Inhibitors of human tyrosyl-DNA phosphodiesterase 1 (TDP1): qHTS in cells in presence of CPT. chicken DT40 Tdp1-/-;hTDP1 cells + 20 nM CPT, ATP luminescence, 48 h. Potency, µM (highest dose often 46.2 µM), without a hit: at the top dose activity change, negative = growth inhibition, actives largely listed as inhibitors. 420,000 tested, 12% active. AID 686979, 2013; note: potency is the fitted concentration of half-maximal effect; nearly all actives have a fitted effect of over 55% in size
#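 Chicken DT40 Tdp1-/- cells complemented with human TDP1, 400 cells/well, exposed to compounds plus 20 nM camptothecin for at least 48 h at 37 C; viability read as ATP content by CellTiter-Glo luminescence.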
# IL-1B inflam inh = qHTS for Inhibitors of Inflammasome Signaling: IL-1-beta AlphaLISA Primary Screen; activity change, % at 57.5 µM; THP-1 LPS/ATP IL-1B secretion, AlphaLISA, 16 h; hits give low values; AID 743279, 2014; 360,000 tested, 4.7% active; in the data active = activity change below about -50%; inconclusive = mostly about -30% to -49%
#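 THP-1 cells pretreated 1 hr with compounds (up to 57.5 uM final), then stimulated with LPS (250 ng/mL final) plus ATP (1.25 mM final); secreted IL-1B measured by AlphaLISA after 16 hr, decreased signal indicating inhibition.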
# HT1080 IDH1KD tx = qHTS for induction of synthetic lethality in tumor cells producing 2HG: qHTS for the HT-1080-IDH1KD cell line. HT-1080 IDH1 knockdown viability, ATP luminescence, 48 h. Potency, µM (series often up to 46.1 µM), inactives show top-dose activity, negative = toxicity, usual class: cytotoxic. 360,000 tested, 2% active;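 note: potency is the fitted concentration of half-maximal effect; 0% = DMSO wells and -100% = cell-free medium wells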
#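 Knockdown cells (IDH1KD HT-1080) received compounds 2 h after plating at 750 cells/well and were kept 48 h at 37 °C in 5% FBS RPMI. A CellTiter-Glo luminescence read gave % activity for curve fitting.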
# Numbers without * were called inactive; ? = inconclusive; . = no result shown; [ ] = another dose, or the depositor's remark. Unless noted, calls come from the whole dose curve; as a rule, active = well fitted curve in the direction sought with a large enough effect; inconclusive = small, poorly fitted or top-dose-only effect, or another doubt; inactive = no such curve, though single readings can be large; an effect the other way counts as inactive or inconclusive. Unless noted, % is set by controls: 0 for no effect and ±100 for the full control effect.
SMILES,HT1080-NT tox,TDP1 cell noCPT,12-LOX inh,DT40 TDP1 CPT,IL-1B inflam inh,HT1080 IDH1KD tx
O=C(CCN1C(=O)/C(=C/c2ccc(F)cc2)SC1=S)NNC(=O)c1ccncc1,0.6%,?,8.5%,?,1.6,0.2%
CCOC(=O)/C=C/C(=O)OC(C)C(=O)Nc1ccc(C(N)=O)cc1 (stereo not drawn),.,.,-2.4%,.,.,.
N=c1n(Cc2ccccc2Cl)c2ccccc2n1CC(O)c1ccco1 (stereo not drawn),-16.7%,?,1.5%,-27.4%,-3.6,-19.2%
O=C(CCc1ccccc1)Nc1cc(S(=O)(=O)N2CCOCC2)ccc1N1CCCC1,-6.8%,-1.0%,2.0%,-7.4%,-6.6,-5.4%
N#Cc1nc(-c2ccco2)oc1N1CCN(C(=O)NC2CC2)CC1,.,.,3.2%,.,.,.
O=c1c(S(=O)(=O)c2ccc(Cl)cc2)cn(Cc2cccc(F)c2)c2ccc(F)cc12,-4.0%,?,-10.7%,?,0.0,1.2%
COc1cc(C2NCC(c3ccc(Cl)cc3Cl)c3c2[nH]c2ccccc32)cc(OC)c1OC (stereo not drawn),18.4µM*,18.4µM*,28.2µM*,?,-66.1*,14.6µM*
COc1cccc(OC)c1C(=O)NC(=S)Nc1ccc2c(c1)C(=O)N(C)C2=O,2.7%,?,?,?,1.5,-1.0%
CCc1cc(=O)n(CC(=O)Nc2ccc(C(F)(F)F)cc2)c(N2CCOCC2)n1,.,.,45.4%,.,.,.
Cc1ccc(C(=O)C[n+]2ccc(Cc3ccccc3)cc2)cc1,-16.0%,5.8µM*,30.0%,5.8µM*,?,-26.3%
Cc1ccc(NS(=O)(=O)c2cc(C(=O)NCCSC3CCCCC3)ccc2C)cc1,?,?,-26.2%,?,-57.4*,?
COc1ccc(CNc2ccnc(-c3cccnc3)n2)c(OC)c1,.,?,44.7µM*,23.1µM*,.,.
Cc1ccc(C)c(NC(=O)C(=O)NCC(c2cccnc2)N2CCN(c3ccc(F)cc3)CC2)c1 (stereo not drawn),.,4.61µM*,-24.9%,4.61µM*,.,.
O=c1nc(/C=C/c2ccccc2C(F)(F)F)cc(C(F)(F)F)[nH]1,0.7%,-15.6%,?,-11.0%,-14.0,-0.5%
COc1ccc(/C=C/C(=O)NC2CCCCCCCCCCC2)cc1,.,.,1.6%,.,.,.
COc1ccc(-c2csc(N(CC3CCCO3)C(=O)c3ccc(C)cc3)n2)cc1 (stereo not drawn),-26.3%,23.1µM*,-12.9%,25.9µM*,-19.4,?
COC(=O)c1ccccc1NC(=O)C1=C(C)C(=O)OC12CCCCCC2,.,16.4µM*,-11.1%,18.4µM*,.,.
COc1ccc(NC(=O)Nc2nc(C(N)Cc3ccc(C(F)(F)F)cc3)cs2)cc1 (stereo not drawn),?,16.4µM*,?,?,?,?
COc1ccc(NC(=O)N2CCC(Cc3noc(C4CC4)n3)C2)cc1 (stereo not drawn),.,.,85.3%,.,.,.
COc1ccc(S(=O)(=O)N(C)CC(=O)Nc2ccccc2C(F)(F)F)cc1Cl,-7.6%,-8.3%,-31.8%,?,12.6,-5.5%
CC1CCC(NC(=O)c2cc(Sc3ccccc3Cl)nc3ccccc23)CC1 (stereo not drawn),.,.,-26.6%,.,.,.
COc1ccc(-c2nc(CSCC(=O)NC3CCCc4ccccc43)c(C)o2)cc1OC (stereo not drawn),-11.0%,20.6µM*,-0.3%,?,-2.6,-7.3%
Cc1ccc(CN2CC(C(=O)NC3CCCC(C)C3C)CC2=O)cc1 (stereo not drawn),-4.1%[9.24 µM],?,-12.6%,18.4µM*,-16.6,-4.2%
CC(C)CCCC(C)NC(=O)Cn1nc(N2CCN(c3ccccc3)CC2)ccc1=O (stereo not drawn),.,.,26.6%,.,.,.
C=CCOc1ccc(C(=O)Nc2ccccc2C(=O)NCc2cccnc2)cc1,20.6µM*,8.2µM*,?,6.51µM*,-26.0,23.1µM*
SMILES,HT1080-NT tox,TDP1 cell noCPT,12-LOX inh,DT40 TDP1 CPT,IL-1B inflam inh,HT1080 IDH1KD tx
Fc1ccc(-c2nc3ccc(Br)cn3c2Cc2ccccc2C(F)(F)F)cc1,-24.5%,?,17.8µM*,?,-9.7,2.1%
COc1cc2c(cc1OC)C(c1ccc(-c3ccccc3Cl)o1)=NCC2,?,2.31µM*,39.8µM*,6.51µM*,-92.1*,12.6µM*
Cc1ccccc1Cn1c(-c2cncs2)nc2ccccc21,-19.8%,?,0.0%,?,-52.1*,-22.1%
Cc1nc2c(=O)[nH]c(=S)n(C)c2nc1C,-3.5%,?,31.6µM*,?,27.0,-0.7%
CCN(CC)Cc1nc2c(c(=O)[nH]1)C1(CCCCC1)Cc1ccccc1-2,1.1%,18.4µM*,11.6%,20.6µM*,-16.3,-4.9%
COCCCn1cnc2c(c1=O)c1nc3ccccc3nc1n2-c1ccc(C)cc1,4.3%,?,106.8%,?,-17.2,-5.2%[9.24 µM]
Cn1c(=O)c(C(=O)CCl)c(N)n(Cc2ccccc2)c1=O,-5.8%,4.61µM*,?,4.11µM*,-95.1*,-19.4%
Cc1ccc(C(=O)Nc2ccccc2[N+](=O)[O-])cc1S(=O)(=O)N1CCOCC1,?,?,-26.7%,4.2%,-63.6*,?
O=C(Nc1cc(S(=O)(=O)N2CCOCC2)ccc1N1CCOCC1)c1ccccc1Cl,0.2%,-14.5%,12.2%,5.6%,-7.8,16.8%
COc1cccc2sc3ccc(C#CC4(O)CCCCC4)cc3c(=O)c12,?,?,-19.8%,?,-56.7*,-27.0%
COc1cc(CN2CCN(CCCc3ccccc3)C(CCO)C2)cc(OC)c1O (stereo not drawn),1.2%,6.51µM*,?,6.51µM*,21.4,2.5%
Cc1noc(C)c1CCCNC(=O)C1CCN(C(=O)N2CC3CC(C2)[C@H]2CCCC(=O)N2C3)CC1 (stereo partly drawn),.,.,11.9%,.,.,.
